Results: the supplement of paper PMC7156485
Values joined by “and” are separate entries in the source; they are usually repeats but may differ in a detail not shown here. Equal entries are not always repeated. ± gives the standard deviation of the averaged measurements.

Tests used:
Conditions in all cases: concentration: 10 µM; 24 h
HCC1569 [1] = assay: cell number relative to DMSO (% of DMSO); higher = more cells (less growth inhibition / toxicity)
How it was run: (§1)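 In 384-well plates holding 800 HCC1569 or TDF cells per well in RPMI with 10% FBS, compounds were tested at 10 µM for 24 h at 37 °C in triplicate. Fixation used 3.7% formaldehyde. Staining used a rabbit anti-H1.0 antibody with an AlexaFluor 647 secondary, plus DAPI. Each value, H1.0 nuclear intensity or cell number, is a median of replicates shown as percent of the plate control, and HCC1569 values were smoothed for positional effects.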

TDF [2] = assay: as above
How it was run: as §1

TDF [3] = assay: H1.0 immunofluorescence intensity relative to DMSO (% of DMSO); higher = stronger H1.0 induction, active = 120 or more
How it was run: as §1

HCC1569 [4] = assay: H1.0 immunofluorescence intensity relative to DMSO (% of DMSO); higher = stronger H1.0 induction, active = 140 or more
How it was run: as §1
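Throughout, for H1.0 immunofluorescence intensity relative to DMSO: TDF is a line of transformed human dermal fibroblasts of mesenchymal origin.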
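Throughout, for cell number relative to DMSO: TDF denotes transformed human dermal fibroblasts of mesenchymal origin.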

Row | Compound | cell number (HCC1569 [1]) | cell number (TDF [2]) | H1.0 immunofluorescence intensity (TDF [3]) | H1.0 immunofluorescence intensity (HCC1569 [4])
1 | CCc1ccc(CCOc2ccc(CC3SC(=O)NC3=O)cc2)nc1 (centres undefined) [Pioglitazone] | 102 | 105 | 94.2 (inactive) | 102 (inactive)
2 | CC(C)(C)NCC(O)c1ccc(O)c(CO)c1.CC(C)(C)NCC(O)c1ccc(O)c(CO)c1.O=S(=O)(O)O (centres undefined) [Salbutamol hemisulfate] | 99.9 | 103 | 84.9 (inactive) | 106 (inactive)
3 | Cl.NCc1c[nH]c(=S)n1[C@H]1CCc2c(F)cc(F)cc2C1 | 99.6 | 110 | 95.9 (inactive) | 111 (inactive)
4 | CCCCCCCCCCCCCCCCCCCCCCC(=O)O [Tricosanoic acid] | 99.7 | 99.8 | 105 (inactive) | 105 (inactive)
5 | CCCCCC(O)CCCC(=O)[O-].[Na+] (centres undefined) [5-hydroxydecanoic acid sodium] | 99.5 | 96 | 99.5 (inactive) | 114 (inactive)
6 | CC1=C2C(=COC(C)C2C)C(=O)C(C(=O)O)=C1O (centres undefined) [Citrinin] | 104 | 102 | 101 (inactive) | 97.8 (inactive)
7 | O=C1CCc2c(ccc3ccccc23)O1 [1,2-dihydro-3H-benzo[f]chromen-3-one] | 103 | 101 | 95.1 (inactive) | 92.7 (inactive)
8 | O=C1Nc2ccccc2C1=Cc1c(Cl)[nH]c2ccccc12 [Cdk1 Inhibitor] | 56.6 | 9.63 | 149 (active) | 143 (active)
9 | CC(=O)c1ccc(N2CCOCC2)cc1O [DNA-PK Inhibitor III] | 99.1 | 93.9 | 93.9 (inactive) | 118 (inactive)
10 | CNCCC(Oc1ccc(C(F)(F)F)cc1)c1ccccc1 (centres undefined) [Fluoxetine] | 99.3 | 94.1 | 100 (inactive) | 135 (inactive)
11 | CC(C)(O)c1ccccc1CCC(SCC1(CC(=O)O)CC1)c1cccc(C=Cc2ccc3ccc(Cl)cc3n2)c1 (centres undefined) [Montelukast] | 101 | 101 | 94.7 (inactive) | 94.9 (inactive)
12 | CC(C)NCC(O)c1cc(O)cc(O)c1.CC(C)NCC(O)c1cc(O)cc(O)c1.O=S(=O)(O)O (centres undefined) [Metaproterenol hemisulfate] | 102 | 106 | 92.1 (inactive) | 93.4 (inactive)
13 | C=CC1CN2CCC1CC2C(O)c1ccnc2ccc(OC)cc12.Cl.O.O (centres undefined) | 99.036 ± 0.095 | 99.4 ± 3.1 | 98.1 (inactive) | 92.6 (inactive)
14 | Br.Oc1ccc(C2CNCc3sccc32)cc1O (centres undefined) | 100 | 96.3 | 94.4 (inactive) | 112 (inactive)
15 | CN1CCN(C2=c3ccccc3=Nc3ccc(Cl)cc3N2)CC1 [Clozapine] | 99.6 ± 4.2 | 105 ± 0.29 | 95.4 (inactive) | 106 (inactive)
16 | Oc1ccc(-c2c(-c3ccccc3)nn3c(C(F)(F)F)cc(C(F)(F)F)nc23)cc1 | 67.9 | 12.4 | 154 (active) | 143 (active)
17 | CC(=O)OC1CC2(C)C(CC(O)C3C4(C)CCC(O)C(C)C4CCC32C)C1=C(CCC=C(C)C)C(=O)[O-].[Na+] (centres undefined) [Fusidic acid sodium] | 105 | 113 | 89.5 (inactive) | 83.5 (inactive)
18 | CC1CNc2c(cccc2S(=O)(=O)NC(CCCN=C(N)N)C(=O)N2CCC(C)CC2C(=O)O)C1 (centres undefined) [Argatroban] | 107 | 104 | 94.1 (inactive) | 112 (inactive)
19 | Nc1ncnc2c1ncn2C1CCCO1 (centres undefined) | 76.9 | 96.4 | 99 (inactive) | 183 (active)
20 | CC(CN(C)C)CN1c2ccccc2CCc2ccccc21.O=C(O)C=CC(=O)O (centres undefined) [Trimipramine maleate] | 106 | 106 | 102 (inactive) | 109 (inactive)
21 | CCOC(=O)C1=C(C)NC(C)=C(C(=O)OCC)C1 [Diludin] | 97.2 | 103 | 93.7 (inactive) | 97.2 (inactive)
22 | CC(C)CCN1c2nc(Nc3cc(F)c(O)c(F)c3)ncc2N(C)C(=O)C1C (centres undefined) | 65 | 29.6 | 131 (active) | 148 (active)
23 | N[C@@H](Cc1ccc(O)c(I)c1)C(=O)O [3-Iodo-L-tyrosine] | 108 | 110 | 87.8 (inactive) | 88.9 (inactive)
24 | O=C(NCCO)c1cc(C(=O)NCCO)cc(C(=O)NCCO)c1 | 102 | 104 | 95.2 (inactive) | 96.8 (inactive)
25 | CCN(CC)C(=O)c1ccc(Nc2nc(OCC3CCCCC3)c3[nH]cnc3n2)cc1 [Cdk2 Inhibitor IV,                 NU6140] | 73.4 | 51.1 | 98.1 (inactive) | 158 (active)
26 | O=C(O)c1cn(C2CC2)c2cc(N3CCNCC3)c(F)cc2c1=O [Ciprofloxacin] | 105 | 107 | 91.7 (inactive) | 102 (inactive)

Row | Compound | cell number (HCC1569 [1]) | cell number (TDF [2]) | H1.0 immunofluorescence intensity (TDF [3]) | H1.0 immunofluorescence intensity (HCC1569 [4])
27 | CC(C)CN(C)c1nc(N)c(C(=O)N=C(N)N)nc1Cl [5-(N-Methyl-N-isobutyl)amiloride] | 100 | 92.3 | 106 (inactive) | 101 (inactive)
28 | COc1cc(C(=O)OC2CC(C)=CCCC(C)=CC(O)C2C(C)C)ccc1O (centres undefined) [Tschimganidin] | 102 | 101 | 96.2 (inactive) | 86.8 (inactive)
29 | CN(C)c1nc(N(C)C)nc(N(C)C)n1 [Altretamine] | 103.1 ± 0.68 | 108.4 ± 0.31 | 100 (inactive) | 113 (inactive)
30 | CC(=O)NNC(=O)N1Cc2ccccc2Oc2ccc(Cl)cc21 | 101 | 114 | 91 (inactive) | 103 (inactive)
31 | COc1cc(C(O)C(=O)O)ccc1O (racemic) | 105 | 109 | 89.5 (inactive) | 91.2 (inactive)
32 | COc1c(O)cc2oc(-c3ccc(O)cc3)cc(=O)c2c1O [5,7-dihydroxy-2-(4-hydroxyphenyl)-6-methoxy-4H-chromen-4-one] | 92.6 | 102 | 88 (inactive) | 106 (inactive)
33 | COc1c2c(nc3ccccc13)OC(C(C)(O)CO)C2 (centres undefined) [Dubinidine] | 102 ± 7.2 | 104 ± 5.6 | 96.1 (inactive) | 106 (inactive)
34 | N#CC(=Cc1c[nH]c2ccccc12)C(=O)c1ccc(O)c(O)c1 [Tyrphostin AG 808] | 93.1 | 100 | 86.2 (inactive) | 122 (inactive)
35 | Cl.Clc1cccc(Cl)c1NC1=NCCN1 [Clonidine.HCl] | 103 | 100 | 84.7 (inactive) | 101 (inactive)
36 | CC(Cc1ccccc1)(NC(=O)CN)c1ccccc1.Cl (centres undefined) | 97.7 | 107 | 103 (inactive) | 91.3 (inactive)
37 | O=C1NC(=O)C(c2ccccc2)(c2ccccc2)N1 [5,5-Diphenylhydantoin] | 99.8 | 108 | 89.2 (inactive) | 100 (inactive)
38 | CCN(CC)CCOc1ccc(C(=C(Cl)c2ccccc2)c2ccccc2)cc1 [Clomiphene] | 99.9 | 88.3 | 98 (inactive) | 116 (inactive)
39 | CCCCCCCCCCC(=O)O [Undecanoic acid] | 104 | 100 | 113 (inactive) | 103 (inactive)
40 | CS(=O)(=O)O.NC(=NC(=O)c1nc(Cl)c(N)nc1N)Nc1ccccc1 [Phenamil methanesulfonate] | 103 | 116 | 88.9 (inactive) | 96.1 (inactive)
41 | Cl.N=C(N)c1ccccc1 [Benzamidine hydrochloride] | 100 | 103 | 94 (inactive) | 85.3 (inactive)
42 | CC(=Cc1ccc(C(=O)O)cc1)c1ccc2c(c1)C(C)(C)CCC2(C)C | 100.2 ± 0.57 | 106 ± 2.4 | 89.4 (inactive) | 111 (inactive)
43 | Br.CN1CCc2cc(O)c(O)cc2C1Cc1ccc(O)c(O)c1.O.O.O (centres undefined) | 105 | 108 | 93.9 (inactive) | 89.2 (inactive)
44 | Cl.Cl.NCCc1cnc[nH]1 [Histamine dihydrochloride] | 99.6 | 105 | 92.1 (inactive) | 86.6 (inactive)
45 | O=C1CSC(c2cccc(Br)c2)N1c1cc(Cl)ccc1O (centres undefined) | 102 | 96.5 | 94.8 (inactive) | 103 (inactive)
46 | COc1cc(CC(=O)O)ccc1O [4-Hydroxy-3-methoxyphenylacetic acid] | 105 | 106 | 102 (inactive) | 97 (inactive)
47 | O=c1oc2ccccc2c(O)c1Cc1c(O)c2ccccc2oc1=O [Dicoumarol] | 99.6 | 94.5 | 99 (inactive) | 98.4 (inactive)
48 | Cc1c2oc3c(C)ccc(C(=O)NC4C(=O)NC(C(C)C)C(=O)N5CCCC5C(=O)N(C)CC(=O)N(C)C(C(C)C)C(=O)OC4C)c3nc-2c(C(=O)NC2C(=O)NC(C(C)C)C(=O)N3CCCC3C(=O)N(C)CC(=O)N(C)C(C(C)C)C(=O)OC2C)c(N)c1=O (centres undefined) [Actinomycin D] | 46.2 | 16.9 | 179 (active) | 175 (active)
49 | Cn1cc(C=C2C(=O)Nc3cccnc32)c2ccccc21 | 89.7 and 101 | 104 and 96 | 96 (inactive) and 95.3 (inactive) | 161 (active) and 98.5 (inactive)
50 | Cl.NC(=NCc1ccccc1)NC(=O)c1nc(Cl)c(N)nc1N [Benzamil hydrochloride] | 94.7 | 105 | 92.3 (inactive) | 105 (inactive)
51 | C[C@@H](Nc1ncnc2[nH]c(-c3ccc(O)cc3)cc12)c1ccccc1 | 66 | 64.8 | 108 (inactive) | 139 (inactive)
